Test results taken from publication PMC4336329 (PLoS ONE, 2015).
Screen size: about 310,000 compounds; about 14,000 (4.5%) showed an effect of 50% or more. Effects have a minus sign here. For the sample, strong results were picked, then their nearest neighbours and some compounds at random.

molecular target: human ether-à-go-go-related gene (hERG) potassium channel (human, UniProt Q12809); assay: primary screen, population patch clamp on CHO cells stably expressing hERG; higher = less effect of the substance
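Note: peak tail current of the secondary pulse compared with the same well before compound.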

human ether-à-go-go-related gene (hERG) potassium channel, sequence (Q12809 whole entry, looked up): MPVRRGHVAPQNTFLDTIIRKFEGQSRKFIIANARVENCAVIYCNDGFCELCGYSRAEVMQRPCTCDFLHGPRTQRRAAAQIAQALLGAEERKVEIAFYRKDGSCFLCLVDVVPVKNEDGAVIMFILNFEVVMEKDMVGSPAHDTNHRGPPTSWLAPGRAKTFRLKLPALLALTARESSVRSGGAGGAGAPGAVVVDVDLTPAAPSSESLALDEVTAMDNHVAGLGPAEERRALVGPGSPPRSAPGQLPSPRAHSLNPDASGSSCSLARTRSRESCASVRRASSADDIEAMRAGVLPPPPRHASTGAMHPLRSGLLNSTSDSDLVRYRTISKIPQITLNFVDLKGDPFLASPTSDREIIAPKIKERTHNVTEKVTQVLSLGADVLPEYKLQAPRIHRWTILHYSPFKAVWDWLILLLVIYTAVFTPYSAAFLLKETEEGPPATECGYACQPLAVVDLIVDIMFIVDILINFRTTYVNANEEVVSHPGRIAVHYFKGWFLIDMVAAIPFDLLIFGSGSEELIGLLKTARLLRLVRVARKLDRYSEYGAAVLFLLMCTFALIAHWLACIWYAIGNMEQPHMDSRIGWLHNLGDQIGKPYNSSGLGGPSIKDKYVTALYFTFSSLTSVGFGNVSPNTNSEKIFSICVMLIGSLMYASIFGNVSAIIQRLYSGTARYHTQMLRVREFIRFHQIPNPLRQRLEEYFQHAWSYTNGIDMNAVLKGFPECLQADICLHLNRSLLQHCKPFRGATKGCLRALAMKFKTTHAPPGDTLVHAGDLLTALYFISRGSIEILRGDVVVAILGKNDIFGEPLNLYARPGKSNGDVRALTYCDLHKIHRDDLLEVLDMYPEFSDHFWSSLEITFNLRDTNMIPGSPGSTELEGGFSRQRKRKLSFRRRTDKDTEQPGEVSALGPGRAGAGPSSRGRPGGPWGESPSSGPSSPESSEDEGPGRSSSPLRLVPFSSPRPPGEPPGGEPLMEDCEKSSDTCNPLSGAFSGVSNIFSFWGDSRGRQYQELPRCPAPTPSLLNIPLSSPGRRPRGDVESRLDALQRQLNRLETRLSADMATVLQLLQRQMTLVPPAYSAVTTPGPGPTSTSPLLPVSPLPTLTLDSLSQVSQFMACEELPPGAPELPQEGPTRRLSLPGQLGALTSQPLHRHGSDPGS

Compound | hERG current change (%, negative = inhibition) at 10uM [%]
O=[N+]([O-])c1cccc(S(=O)(=O)c2ccc(NCCO)c([N+](=O)[O-])c2)c1 | -51
Cc1ccsc1C(=O)C1CCCN(Cc2cccn2-c2ccc(Cl)cn2)C1 (centres unmarked) | -77.6
CN1CCN(/N=C/c2ccc(-c3ccc([N+](=O)[O-])cc3)o2)CC1 | -66
COc1ccccc1Nc1c2ccccc2nc2ccccc12 | -71
CN1CCN(C2CCCCC2NS(=O)(=O)c2ccccc2)CC1 (centres unmarked) | 9.24
Cc1cc(C)c(Cn2c(=O)n(CCCC(=O)NCc3ccco3)c(=O)c3sccc32)c(C)c1 | 6.15
COc1ccc(S(=O)(=O)N2CCC(N3CCN(Cc4ccccc4)CC3)CC2)cc1.O=C(O)C(=O)O | -39.2
CN(C)CCNC(=O)c1c(NC(=O)c2ccccc2)sc2c1CCCC2 | -25.9
O=C(/C=C/c1cccs1)N1CCCC1 | 33.1
COc1ccc(-c2cc3nc(-c4ccccc4)cc(N4CCC(O)CC4)n3n2)cc1 | -7.45
CSc1cccc(NC(=O)OC2CCCCCCCCCCC2)c1 | 7.83
O=C(c1cc2ccccc2oc1=O)N1CCN(c2ncccn2)CC1 | 8.16
O=C(NCc1ccc2c(c1)OCO2)c1ccc(CS(=O)(=O)c2cccc(C(F)(F)F)c2)o1 | -24.2
Cc1c(C(=O)N2CCCCC2)c(S(=O)(=O)Nc2ccc(F)cc2F)c(C)n1C | 21.9
O=C(N/N=C/c1ccc(OC(=O)c2ccc3c(c2)OCO3)cc1)c1cncc(Br)c1 | 10.8
Nc1nc2n(n1)C(c1ccccc1Cl)CC(c1ccc(F)cc1)N2 (centres unmarked) | -25.1
CCC(=O)N=c1sc2c(OC)ccc(OC)c2n1C | 11
O=C(Nc1ccc(N2CCN(C(=O)c3ccccc3)CC2)cc1)c1cccnc1 | -1.77
COc1ccc(CCNC(=O)CS(=O)(=O)Cc2nc(-c3ccccc3Cl)oc2C)cc1OC | -3.23

Compound | hERG current change (%, negative = inhibition) at 10uM [%]
CC(C)(C)NC(=O)NC(=O)CSc1ccc(S(=O)(=O)N2CCCCC2)cn1 | -13.5
CC(C)C(c1nnnn1Cc1ccccc1)N1CCN(Cc2ccc3c(c2)OCO3)CC1 (centres unmarked) | -52
Cc1cc2nc(/N=C(\N)NC(=O)N3c4ccccc4Sc4ccccc43)nc(C)c2cc1C | -38.9
Cc1cc(C)cc(-n2ncc3c2CCCC3NC(=O)CCN2Cc3ccccc3C2=O)c1 (centres unmarked) | -54.3
CCOc1ccc(-c2cc(C)[n+](CCO)c(-c3ccc(OCC)cc3)c2)cc1.[O-][Cl+3]([O-])([O-])[O-] | -62.6
Cc1ccc2c(c1)C1CN(C)CCC1N2C(=O)c1ccc(Br)o1 (centres unmarked) | -38
O=C(C1CC(=O)N(c2ccccc2)C1)N1CCN(c2ccc(F)cc2)CC1 (centres unmarked) | -56.7
CCC(Sc1nncn1C)C(=O)Nc1nnc(-c2ccccc2Cl)s1 (centres unmarked) | -11
CN(NC1OC(=O)c2ccccc21)c1ccc(C(F)(F)F)cc1[N+](=O)[O-] (centres unmarked) | 34.2
CSc1ccc(CNC2CN3CCC2CC3)cc1.Cl (centres unmarked) | -10.7
OCCCNc1ncnc2sc3c(c12)CCN(Cc1ccccc1)C3 | -37.9
Cc1ccc(N2C(=O)C(NC(=O)c3ccccc3F)(C(F)(F)F)C3=C2CC(C)(C)CC3=O)cc1 (centres unmarked) | 6.43
CN(C)CCCOC(=O)c1sc2ccccc2c1Cl.Cl | -50.2
CCOC(=O)C1(Cc2ccccc2C)CCCN(S(C)(=O)=O)C1 (centres unmarked) | 16.5
O=C(COc1ccc(Cl)cc1)NCCCNC(=O)c1cnccn1 | -10.2
CS(=O)(=O)c1nc(S(=O)(=O)c2ccc(Cl)cc2)c(NCCN2CCOCC2)s1 | -31.6
Nc1c(C(=O)Nc2ccccc2)c2nc3ccccc3nc2n1CCCN1CCOCC1 | 18.7
Cc1ccc2cc(CN(CCN(C)C)C(=O)Nc3ccc(Cl)cc3)c(=O)[nH]c2c1 | -70.5
CCOC(=O)C1CCCN(C(=O)/C=C/c2ccc(Cl)cc2)C1 (centres unmarked) | -59.9

Compound | hERG current change (%, negative = inhibition) at 10uM [%]
O=C(COC(=O)c1cccc([N+](=O)[O-])c1)NCC1CCCO1 (centres unmarked) | 8.06
COc1ccc(S(=O)(=O)N2CCN(c3ccc4nnc(-c5ccc(F)cc5)n4n3)CC2)cc1 | -19.4
O=C(Nc1cc(S(=O)(=O)N2CCOCC2)ccc1N1CCOCC1)C1CCCO1 (centres unmarked) | -3.99
Cc1cc(Cl)ccc1NC(=O)CN1C(=O)CSc2ccc(S(=O)(=O)N3CCOCC3)cc21 | -18.7
N#Cc1c(-c2ccccc2)nc(-c2cccnc2)[nH]c1=O | 17.6
CCCc1nc(C)c2c(=O)[nH]c(-c3cc(S(=O)(=O)N4CCN(CC)CC4)ccc3OCC)nn12.O=C(O)CC(O)(CC(=O)O)C(=O)O | 0.215
CC1(c2nnc(-c3ccccc3)o2)CC(c2ccccc2)=NO1 (centres unmarked) | -11.6
CCCCN(C)C(=O)c1cc2cc3cc(OC)ccc3nc2o1 | -30.8
Cc1ccc(-n2nc3c(N4CCC(C(=O)N5CCCCCC5)CC4)nnc(C)c3c2C)cc1 | -68.7
O=C(NCC(c1cccs1)N1CCOCC1)c1cc([N+](=O)[O-])ccc1Cl (centres unmarked) | -20.5
CCN(CC)C(=O)C1CCCN(Cc2ccc(N(C)C)cc2)C1 (centres unmarked) | -12.5
Cc1nn(-c2ccccc2)c(C)c1/C=N/NC(=O)CSc1nnc(SCc2cccc3ccccc23)s1 | 6.33
O=C(Nc1ccccc1Cl)NC1(C(=O)N2CCOCC2)CCCCC1 | 17.5
Cc1cc(Cl)c(OCCCN(C)C)c(Br)c1.O=C(O)C(=O)O | -40.4
O=[N+]([O-])c1ccc(Cl)cc1NCCCN1CCOCC1 | 0.725
Cl.O=C(c1ccccc1)c1coc2ccc(O)c(CN3CCOCC3)c12 | -60.7
O=C(COc1ccc(Br)cc1)N1CCN(Cc2c[nH]c3ccccc23)CC1.O=C(O)C(=O)O | -57.9
CC1(O)CCN2C(=O)CCc3cccc1c32 (centres unmarked) | -9.44
